The supplement of paper PMC10338343
± gives the standard deviation.

test system: MILI (PIWIL2) piRISC loaded with L1MC piRNA (26 nt); test: pre-steady-state target cleavage rate (min^-1); guide: L1MC piRNA 5'p-UAACUAAAUACUAUGCAAGCUGUAGG; MIWI and MILI are mouse PIWI proteins and EfPiwi is from a freshwater sponge; tags in brackets are library labels; higher = faster piRNA-guided slicing of the target; conditions: auxiliary factor: 500 nM mouse GTSF1
Procedure, shortened: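 Cleave-'n-Seq reactions paired 0.1 nM transcribed, DNA-blocked target RNA library with 1 nM active affinity-purified piRISC holding one synthetic guide, plus or minus 500 nM GTSF1 partner protein, in HEPES–potassium acetate buffer at 33 °C for 0–8 or 0–960 min. After sequencing of uncleaved targets and normalisation to depth and weakly complementary targets, the pre-steady-state cleavage rate was taken from a burst-and-steady-state fit. Three trials were pooled, and k3 was capped at 0.0001 min^-1.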

| Sequence | pre-steady-state target cleavage rate |
| --- | --- |
| UCCUGGAUCAGCUUGCAUAUAUUUAGUUA | 0.0263 ± 0.0067 |
| UCCUGGAUGUCGAUGCAUAGUAUGUAGUUA | 0.0337 ± 0.0087 |
| UCCUGCUACAGCUUGCAUAGAUUUUUCAAA | 0.0091 ± 0.0044 |
| UCCUGGAUGUCGAUGCAUAGUAUUUUGUUA | 0.0682 ± 0.016 |
| UCCUCCUACUCCUUGCAUAGUAUUUACAAA | 0.0842 ± 0.022 |
| UCCUGCUACAGCUUGCAUUCAAUUUAGUUA | 0.00485 ± 0.0037 |
| UCCUGGAUCAGCUUGCAUAGUAUUAGUUA | 0.141 ± 0.018 |
| UCCUGGAUGUCGAUGCAUAGUAUAUUGUUA | 0.0249 ± 0.008 |
| UCCUGGAUGUCGAACGAUAGUAUUUAGUAUA | < 0.0001 |
| UCCUGGAUGUCGAUGCUUAGUAUAUAGUUA | 0.0304 ± 0.0073 |
| UCCUGGAUGUCGUUGCAUAGUAUUUAUUUA | 0.0344 ± 0.011 |
| UCCUGGAUGUGCUUGCAUAGUUUUUUGUUA | 0.0102 ± 0.0056 |
| UCCUGGAUGUCCUUGCUUAGUAUUUAGUAA | 0.0426 ± 0.013 |
| UCCUGGUUCAGCUUCCAUAGUAUUUAGUUA | 0.0301 ± 0.012 |
| UCCUGGAUCAGCUUGCAUAGUAAAUAGAAA | 0.0183 ± 0.0078 |
| UCCUGGAUGAGCUUGCAUAGUAUAAUGUAA | 0.00667 ± 0.0048 |
| UCCUGGAACAGCUUGCAUAGUUUUUUGUUA | 0.0493 ± 0.014 |
| UCCUGGAUGUCCUUGCAUAGCAUUUAGUUA | 0.0257 ± 0.0079 |

| Sequence | pre-steady-state target cleavage rate |
| --- | --- |
| UCCUGGAACACCUUGCAUAGUAUUUAGAAA | 0.146 ± 0.031 |
| UCCUGGAUGUCGAAGCAUAGUAUUUAUGUUA | 0.022 ± 0.0065 |
| UCCUGGAUGUCGAACGUAUCUAUAAUGUUA | < 0.0001 |
| UCCUCCUACAGCUUGCAUACUUUUUAGUUA | 0.00693 ± 0.0043 |
| UCCUGGUACAGCUUGCAUAGUUUUAGUUA | 0.00982 ± 0.0052 |
| UCCUGGUUGAGCUUGCAUAGUAUUUAGAAA | 0.0925 ± 0.026 |
| UCCUGGAUGUCGUUGCAUAGUAUCUAGUUA | 0.11 ± 0.019 |
| UCCUGGAAGUCCUUGCAUAGUAUUUACAAA | 0.0598 ± 0.018 |
| UCCUCCUACAGCUUCCAUAGUAUUUUGUUA | 0.0182 ± 0.0077 |
| UCCUGGAUGUGCUUGCAUAGUAUUAAGAUA | 0.00523 ± 0.0046 |
| UCCUGGUAGUCCUUGCAUAGUAUUUAGAAA | 0.0521 ± 0.017 |
| UCCUGGAUCAGCUUGCAUAGUAUAUACUUA | 0.0182 ± 0.0062 |
| UCCUGCUACAGCUUGCAUUCUAUUUUCAAA | 0.0184 ± 0.0078 |
| UCCUGGAUGAGCUUGGAUUGUAUUUAGUUA | 0.0185 ± 0.0063 |
| UCCUGGUACAGCUUGCAUAGUUUUUAGAAA | 0.0221 ± 0.011 |
| UCCUGGAUGAGCUUGCAUAGUAUUAGUUA | 0.0846 ± 0.015 |
| UCCUGCUACAGCUUGCAUAGAUAUUAGUUA | 0.0176 ± 0.0073 |
| UCCUGGAUGUCCUUGCAUAGUAUUGAGUUA | 0.0563 ± 0.019 |
